The experiment relates to Trichuris muris adult worms. Kind of experiment: mean motility score (Paragon pixel variance) of adult worms (arbitrary units); higher = more motile worms, i.e. less anthelmintic effect; extreme values may be limits of the assay. Conditions: 100 µM; 24 h. In a few lines: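 Adult Trichuris muris worms were collected from infected NOD SCID mice and placed one per well in 96-well plates containing 100 μL RPMI-1640 with antibiotics and drug at 100 μM (1% v/v DMSO), then incubated for 24 h at 37°C and 5% CO2. Each plate was filmed on an automated phenotyping platform, capturing 200 frames 100 ms apart. The motility score came from Paragon pixel-variance analysis and was averaged over replicate wells. Every drug was tested with three worms in three wells on three separate occasions, alongside vehicle and positive controls.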
In the case of `O=C1NC(=O)C(c2ccccc2)(c2ccccc2)N1` [phenytoin], the mean motility score turned out to be 2510.
In the case of `CCOC(=O)N1CCC(=C2c3ccc(Cl)cc3CCc3cccnc32)CC1.Cl` [loratadine hydrochloride] it was 0; in that of `CCOC(=O)[C@H](CCc1ccccc1)N[C@@H](C)C(=O)N1CCC[C@H]1C(=O)O` [enalapril], 2120.
In the case of `NNCCc1ccccc1` [phenelzine] it was 3810.
In the case of `O=C1c2cccc(O)c2C(=O)c2c(O)cccc21` [danthron] it was 2660; in that of `O=C1CCc2ccc(OCCCCN3CCN(c4cccc(Cl)c4Cl)CC3)cc2N1` [aripiprazole], 3030; in that of `O=c1[nH]c(=O)n([C@H]2C[C@H](O)[C@@H](CO)O2)cc1F` [floxuridine], 2280.
The molecule `COc1ccccc1OCCNCC(O)COc1cccc2[nH]c3ccccc3c12` (configuration not stated) [carvedilol] yielded a mean motility score of 35.7.
Take `C=C(c1ccc(C(=O)O)cc1)c1cc2c(cc1C)C(C)(C)CCC2(C)C` [bexarotene]: the mean motility score stood at 750.
The figure for `Cc1ccc(S(=O)(=O)O)cc1.Clc1cccc(Cl)c1NC1=NCCN1` [clonidine p-toluenesulfonic acid] is 3620; for `NC[C@H](O)c1ccc(O)c(O)c1` [noradrenaline] it is 3120.
In the case of `CCc1ccc(CCOc2ccc(CC3SC(=O)NC3=O)cc2)nc1` (configuration not stated) [pioglitazone] it was 0; in that of `CN1CC(=O)N2[C@H](c3ccc4c(c3)OCO4)c3[nH]c4ccccc4c3C[C@@H]2C1=O` [tadalafil], 990; in that of `CCCCC1=NC2(CCCC2)C(=O)N1Cc1ccc(-c2ccccc2-c2nn[nH]n2)cc1` [irbesartan], 2360.
The figure for `CSCC[C@H](N)C(=O)O` [methionine] is 3180; for `COc1ccc(C(=O)CC(=O)c2ccc(C(C)(C)C)cc2)cc1` [avobenzone] it is 3070.
As to `COc1ccccc1N1CCN(CCCNc2cc(=O)n(C)c(=O)n2C)CC1` [urapidil], the mean motility score worked out at 2810.
In the case of `O=C(c1ccccc1)c1ccc2n1CCC2C(=O)O` (configuration not stated) [ketorolac] it was 2460.
The figure for `O=c1ccc2ccccc2o1` [coumarin] is 3690.
In the case of `CN1Cc2c(N)cccc2C(c2ccccc2)C1` (configuration not stated) [nomifensine] it was 2230.
Take `CC1(C)[C@@H](O[C@H]2O[C@H](C(=O)O)[C@@H](O)[C@H](O)[C@H]2O[C@@H]2O[C@H](C(=O)O)[C@@H](O)[C@H](O)[C@H]2O)CC[C@]2(C)[C@H]3C(=O)C=C4[C@@H]5C[C@@](C)(C(=O)O)CC[C@]5(C)CC[C@@]4(C)[C@]3(C)CC[C@@H]12` [glycyrrhizin]: the mean motility score came to 1890.
In the case of `COc1c(C)c2c(c(O)c1C/C=C(\C)CCC(=O)O)C(=O)OC2` [mycophenolic acid] it was 2100; in that of `CC/C(=C(\c1ccccc1)c1ccc(OCCN(C)C)cc1)c1ccccc1` [tamoxifen], 165.
In the case of `CN(C)CC/C=C1/c2ccccc2Sc2ccc(Cl)cc21` [chlorprothixene] it was 5; in that of `CCCc1nc(C)c2c(=O)nc(-c3cc(S(=O)(=O)N4CCN(CC)CC4)ccc3OCC)[nH]n12` [vardenafil], 2160; in that of `O=C(CCCCCCC(=O)Nc1ccccc1)NO` [vorinostat], 1260.
In the case of `Cc1nnc(SCC2=C(C(=O)[O-])N3C(=O)[C@@H](NC(=O)Cn4cnnn4)[C@H]3SC2)s1.[Na+]` [cefazolin sodium] it was 1680.

The record behind these values is the supplement of paper PMC10503962.
